This assay is described as follows: cell-free HIV fusion peptide-binding blockers – biochemical, uHTS, fluorescence dequenching, primary screen (AID 1986). The following applies: 30 min, stronger effect = higher value.
[1] abbreviates: measured here: repeat confirmation average inhibition, at 18.6 µM.

Among all 290,000 compounds or so, about 890 (0.31%) were called active. Cut-off read from the data, not from the text of the source: active = inhibition mostly above about 52% (no sharp cut-off); inactive = mostly below about 76%. Many of the other results were omitted from the sample, so actives are more common in it than they were.

Consider `CCn1cc(C(=O)N2CCCC2)c(=O)c2cc(S(=O)(=O)N3CC(C)CC(C)C3)ccc21` (stereo not drawn), for which the inhibition (at 20 µM) was 1.1% (inactive).

Regarding `N#Cc1c(NC(=S)NC(=O)c2ccccc2)sc2c1CCC2`, the inhibition (at 20 µM) was 14.9% (inactive).

On to `CC[n+]1c(/C=C/c2c[nH]c3ccccc23)ccc2cc(C)ccc21`, for which the inhibition (at 20 µM) was 142% (inactive).

Regarding `O=c1cc(C(F)(F)F)nc(-c2cccnc2)[nH]1`, the inhibition (at 20 µM) was -1.2% (inactive).

Regarding `O=C(COc1ccc(Cl)cc1Cl)Nc1ccc2nc3n(c(=O)c2c1)CCCC3`, under “at 20 µM”, the inhibition is -2.9% (inactive).

Consider `Cc1cccc2cc(C(c3nnnn3Cc3ccc4c(c3)OCO4)N3CCCC3)c(=O)[nH]c12` (stereo not drawn), for which the inhibition (at 20 µM) is -1.7% (inactive).

Consider `Cc1ccc(C(=O)C2=C(O)C(=O)N(Cc3ccco3)C2c2cccc(Cl)c2)o1` (stereo not drawn), for which, for the setting “at 20 µM”, the inhibition was 25.7% (inactive).

For `COc1cc(/C=C2/SC(=S)N(Cc3ccccc3)C2=O)cc(Cl)c1O`, the inhibition (at 20 µM) is 119% (active) and the inhibition under setting [1] was 88%.

Take `COc1cccc(Nc2nc3ccccc3nc2NS(=O)(=O)c2cccs2)c1`: the inhibition is 69.4% (inactive) (at 20 µM) and 30.8% under setting [1].

On to `COc1ccc(Cc2noc(-c3ccc(OC)c(OC)c3)n2)cc1OC`, for which the inhibition (at 20 µM) was 0.9% (inactive).

Turning to `N#Cc1cccc(NC(=O)CSc2ccccc2)c1`, where the note is “at 20 µM”, the inhibition was -0.6% (inactive).

On to `Cn1cccc1/C=C1\SC(=S)N(NC(=O)c2ccccc2)C1=O`, for which the inhibition (at 20 µM) is 35.3% (inactive).

As to `Cc1cc(Cc2ccc(N)c(C)c2)ccc1N`, the inhibition (at 20 µM) is -1.4% (inactive).

Turning to `O=S(=O)([N-]c1nc2ccccc2nc1-[n+]1ccc(-c2ccncc2)cc1)c1ccccc1`, the inhibition (at 20 µM) is 83.2% (active).

As for `CCn1nc([N+](=O)[O-])c(C(C#N)c2nc3ccccc3n2C)c(Cl)c1=O` (stereo not drawn), the inhibition (at 20 µM) is 9.2% (inactive).

Take `Cc1ccc2c(c1)NC(=O)c1cc([N+](=O)[O-])ccc1O2`: the inhibition (at 20 µM) is 2.5% (inactive).

With `NC(=S)Nc1cc2ccccc2c2ccccc12`, under “at 20 µM”, the inhibition is -2.7% (inactive).

Turning to `COc1cc(/C=C(/C#N)c2nc(-c3cc4ccccc4oc3=O)cs2)cc([N+](=O)[O-])c1O`, the inhibition (at 20 µM) was 66.8% (active).

Turning to `N/C(CC(=O)NC1CCCCC1)=N\OCC(=O)Nc1ccc(Cl)c(Cl)c1`, the inhibition (at 20 µM) was 1.7% (inactive).

As to `O=[N+]([O-])c1ccc(/C=C/C2=NN(c3ccccc3)C(c3ccco3)C2)o1` (stereo not drawn), for the setting “at 20 µM”, the inhibition was 18.7% (inactive).

On to `O=C(c1cc(-c2ccco2)nn1-c1cccc(Cl)c1)N1CCCCC1`, for which the inhibition (at 20 µM) is 15% (inactive).

With `Cc1oc2cc([N+](=O)[O-])c(O)c([N+](=O)[O-])c2c1C(=O)c1ccc(Br)cc1`, the inhibition (at 20 µM) was 51% (active).

For the molecule `N#Cc1c(N)sc(=S)c2c1CCCC2`, under “at 20 µM”, the inhibition was 0% (inactive).

With `CCOC(=O)N1CCN(C(=O)C2CCN(S(=O)(=O)c3c(C)cc(C)cc3C)CC2)CC1`, the inhibition (at 20 µM) is -1.7% (inactive).

Regarding `COc1ccc2sc(/C=C/c3ccccc3O)[n+](C)c2c1`, the inhibition is, setting by setting: (at 20 µM) 69.1% (active); under setting [1], 88.7%.

In the case of `CC(=O)c1ccc(-n2nnnc2SCC(=O)Nc2sc(C)c(C)c2C#N)cc1`, the inhibition (at 20 µM) was 6.6% (inactive).

Consider `C=CCN1C(=O)/C(=C/c2ccccc2)S/C1=N/c1nccs1`, for which the inhibition (at 20 µM) is 1.5% (inactive).

Regarding `N=C1/C(=C\c2ccc(SCc3ccco3)o2)C(=O)N=C2SC=NN12`, the inhibition reads like this: (at 20 µM) 100% (inactive); under setting [1], 7.1%.

With `COc1ccccc1NS(=O)(=O)c1cccc(NC(=O)Nc2ccccc2)c1`, where the note is “at 20 µM”, the inhibition is 1.4% (inactive).

With `COc1ccc(OC)c(NC(=O)CN(C)S(=O)(=O)c2ccc3nc(C)sc3c2)c1`, the inhibition (at 20 µM) is -0.6% (inactive).

On to `Cc1oc2cc([N+](=O)[O-])c(O)c([N+](=O)[O-])c2c1C(=O)c1ccc(Cl)cc1`, for which, where the note is “at 20 µM”, the inhibition was 19.8% (inactive).

Take `Cc1cc(C)c(C(=O)Nc2ccc(S(=O)(=O)Nc3onc(C)c3C)cc2)c(C)c1`: the inhibition (at 20 µM) is 0.9% (inactive).

Consider `CCOC(=O)c1c(S(=O)(=O)Nc2ccccn2)c(C)n(C)c1C`, for which, for the setting “at 20 µM”, the inhibition was 2.8% (inactive).

Take `CCCc1ccc(Oc2coc3cc(OCC(=O)Nc4ccccc4C)ccc3c2=O)cc1`: the inhibition (at 20 µM) was -2.2% (inactive).

On to `COc1cc2c(cc1NC(=O)CSc1nnc(Cc3cccs3)n1C)oc1ccccc12`, for which the inhibition (at 20 µM) is -3.3% (inactive).

Take `CC(C)N(C(=O)Cn1cc(S(=O)(=O)CC(=O)NC2CCCCC2)c2ccccc21)C(C)C`: the inhibition (at 20 µM) was -0.7% (inactive).

Take `CCCCNC(=O)Nc1nnc(SCC(=O)OCC)s1`: the inhibition (at 20 µM) is -2.1% (inactive).

For the molecule `Cc1ccc(S(=O)(=O)NC(=O)c2ccc(-c3ccc(C)c4ccccc34)o2)cc1`, where the note is “at 20 µM”, the inhibition is 23.3% (inactive).

Consider `S=C1NC(c2ccccc2)=CC(c2ccccc2)N1` (stereo not drawn), for which the inhibition (at 20 µM) was -0.8% (inactive).

For `COc1cc(N2CCCC2)c(OC)cc1/C=c1/sc2nc3ccccc3n2c1=O`, under “at 20 µM”, the inhibition is -3.3% (inactive).

With `COc1ccc(NS(=O)(=O)c2cccc(C(=O)Nc3ccccc3C(=O)O)c2)cc1`, the inhibition (at 20 µM) was 19.7% (inactive).

As to `COc1ccc(O)c(/C=C2/SC(=S)N(Cc3ccccc3)C2=O)c1`, the inhibition reads like this: (at 20 µM) 68.8% (active); under setting [1], 51%.

`O=C1OC(c2cccs2)=N/C1=C\c1ccc(-c2cccc(Cl)c2)o1`: the inhibition is, setting by setting: (at 20 µM) 55.7% (inactive); under setting [1], 21.2%.

`CC1=NN(c2ccccc2)C(=O)/C1=C\c1c(C)[nH]n(-c2ccccc2)c1=O`: for the setting “at 20 µM”, the inhibition was -0.3% (inactive).

For the molecule `O=c1c2c([nH]n1-c1ccccc1)CCSC2`, the inhibition (at 20 µM) is 3.5% (inactive).

With `COc1cc(/C=C2\C(=N)N3N=C(S(C)(=O)=O)SC3=NC2=O)ccc1OS(=O)(=O)c1ccc(C)cc1`, for the setting “at 20 µM”, the inhibition is 76.5% (active).

Take `Nc1c(C(=O)N/N=C/c2ccccc2Cl)oc2nc(-c3ccccc3)cc(-c3ccco3)c12`: the inhibition runs as follows: (at 20 µM) 51.3% (active); under setting [1], 69.2%.

As to `Cc1cc(C)c(C)c(S(=O)(=O)N2CCNCC2)c1C`, for the setting “at 20 µM”, the inhibition was 0.3% (inactive).

`CCCCC[C@H](O)/C=C/[C@H]1C=CC(=O)[C@@H]1C/C=C\CCCC(=O)O`: the inhibition (at 20 µM) is 52.4% (active).

On to `CC(C)=NNc1nc2sc3c(c2c(=O)[nH]1)CC(C)(C)OC3`, for which the inhibition (at 20 µM) is 6.1% (inactive).

Consider `Cc1ccc(N2C(=O)[C@@H]3C(C(=O)CN4C(=O)c5ccccc5C4=O)=NN[C@@H]3C2=O)c(C)c1`, for which the inhibition (at 20 µM) was -2.5% (inactive).

For the molecule `O=C(c1nc2ccccn2c1CNCC1OCCc2ccccc21)N1CCOCC1` (stereo not drawn), where the note is “at 20 µM”, the inhibition was -0.8% (inactive).

Consider `CCOC(=O)c1nc(S(C)(=O)=O)ncc1N1CCOCC1`, for which, for the setting “at 20 µM”, the inhibition is -2.9% (inactive).

For `CCOC(=O)NC(=O)CSc1nc(C)cc(C(F)(F)F)c1C#N`, for the setting “at 20 µM”, the inhibition is 4.9% (inactive).

As to `O=C(Cn1c(=O)oc2cc(S(=O)(=O)N3CCCC3)ccc21)N1CCN(C2CCCCC2)CC1`, the inhibition (at 20 µM) is 0% (inactive).

Take `O=C(COc1ncnc2ccccc12)Nc1cc([N+](=O)[O-])ccc1Cl`: the inhibition (at 20 µM) is -0.3% (inactive).

Consider `Cc1ccc(-n2nnc(-c3cc4ccccc4nc3Cl)n2)cc1`, for which the inhibition (at 20 µM) is 0.2% (inactive).

As for `COc1cc(/C=C(\C#N)C(=O)c2c[nH]c3ccccc23)cc(OC)c1O`, where the note is “at 20 µM”, the inhibition is 62.6% (active).

As for `CC(C)N1CC=C2C(C#N)=C(N)C(C#N)(C#N)C(c3ccccc3)C2C1` (stereo not drawn), the inhibition (at 20 µM) is 86.9% (active).

`CCOc1ccc(/C=C2/C(=O)N(c3ccc(OC)cc3)C(=S)N2CC(=O)OC)cc1OCC`: for the setting “at 20 µM”, the inhibition was 2.5% (inactive).

Take `O=C(CCl)Nc1ccc(N=Nc2ccccc2)cc1`: for the setting “at 20 µM”, the inhibition was -2.8% (inactive).

What is called inhibition is the relative decrease from the control value, in per cent.
